Where “and” joins values, the source holds several entries; their conditions need not be identical. Equal entries are not always repeated. Some structures have more than one record in an assay (separate samples or runs), and their calls can disagree. Calls of active or inactive are those of the source. Rule for the calls: active = hit-call score of the fitted dose curve at least 0.9, where 1 is the maximum; inactive = score below 0.9.
Assays:
[1] = read-out: Plasminogen activator inhibitor-1 (PAI1), SERPINE1 (gene 5054); experiment: BSK_CASM3C_PAI1: BioMAP Diversity Plus: CASM3C Assay for Plasminogen activator inhibitor-1 (PAI1) Biomarker Activity (AID 2284284); conditions: primary human coronary artery smooth muscle cells;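 note: PAI-1 protein level measured by ELISA 24 h after dosing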
[2] = read-out: Monocyte Chemoattractant Protein-1 (MCP1), CCL2 (gene 6347); experiment: BSK_hDFCGF_MCP1: BioMAP Diversity Plus: hDFCGF Assay for Monocyte Chemoattractant Protein-1 (MCP1) Biomarker Activity (AID 2284285); conditions: primary human foreskin fibroblasts
Outline: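 Human foreskin fibroblasts (hDFCGF system) were exposed to compound and secreted MCP-1 was measured by ELISA after 24 hours. Activity was fitted relative to DMSO. Cytotoxicity was checked by SRB total-protein staining in parallel cultures.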

[3] = read-out: Vascular cell adhesion molecule 1 (VCAM1), VCAM1 (gene 7412); experiment: BSK_IMphg_VCAM1: BioMAP Diversity Plus: IMphg Assay for Vascular cell adhesion molecule 1 (VCAM1) Biomarker Activity (AID 2284286); conditions: primary human endothelial cells with macrophages
Outline: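 Human venular endothelial cells co-cultured with macrophages; VCAM-1 quantified by ELISA 24 h after dosing, fitted in the positive direction against DMSO. Cytotoxicity was checked in parallel cultures by SRB total-protein staining (0.1% SRB after 10% TCA fixation, 560 nm).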

[4] = read-out: Intercellular Adhesion Molecule 1 (ICAM1), ICAM1 (gene 3383); experiment: BSK_hDFCGF_ICAM1: BioMAP Diversity Plus: hDFCGF Assay for Intercellular Adhesion Molecule 1 (ICAM1) Biomarker Activity (AID 2284287); conditions: primary human foreskin fibroblasts
Outline: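 Primary human foreskin fibroblasts (hDFCGF system) dosed with chemical; ICAM-1 quantified by ELISA at 24 h relative to DMSO. Parallel SRB total-protein staining to assess overt cytotoxicity.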

CD40, CD40 (gene 958) = experiment: BSK_IMphg_CD40: BioMAP Diversity Plus: IMphg Assay for CD40 Biomarker Activity (AID 2284288); conditions: primary human endothelial cells with macrophages
Outline: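 Venular endothelial cells co-cultured with macrophages (human primary), CD40 measured by ELISA 24 h after dosing. Positive-direction fit vs DMSO baseline; cytotoxicity tracked by SRB total-protein staining in parallel cultures.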

[5] = read-out: TIMP metallopeptidase inhibitor 2 (TIMP2), TIMP2 (gene 7077); experiment: BSK_hDFCGF_TIMP2: BioMAP Diversity Plus: hDFCGF Assay for TIMP metallopeptidase inhibitor 2 (TIMP2) Biomarker Activity (AID 2284289); conditions: primary human foreskin fibroblasts
Outline: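 Primary human foreskin fibroblasts in the hDFCGF system, dosed for 24 h; TIMP-2 level measured by ELISA, fitted in the positive direction against DMSO; cytotoxicity checked in parallel by sulforhodamine B total protein staining.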

[6] = read-out: Interleukin-1 alpha (IL1a), IL1A (gene 3552); experiment: BSK_IMphg_IL1a: BioMAP Diversity Plus: IMphg Assay for Interleukin-1 alpha (IL1a) Biomarker Activity (AID 2284290); conditions: primary human endothelial cells with macrophages
Outline: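 Human venular endothelial cells co-cultured with macrophages, IMphg system. IL-1α is measured by ELISA 24 h after dosing and fitted in the positive direction against DMSO. Cytotoxicity is assessed by SRB staining of parallel cultures.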

[7] = read-out: E-selectin (Homo sapiens) (UniProt P16581); experiment: BSK_IMphg_ESelectin: BioMAP Diversity Plus: IMphg Assay for Eselectin Biomarker Activity (AID 2284291); conditions: primary human endothelial cells with macrophages
Method: BSK_IMphg is a cell-based, multiplexed-readout assay that uses venular endothelial cells and macrophages, a human vascular primary cell, with measurements taken at 24 hours after chemical dosing in a microplate: 96-well plate.BSK_IMphg_ESelectin is an assay component measured in the BSK_IMphg assay. It measures E-selectin antibody related to regulation of gene expression using ELISA technology.Data from the assay component BSK_IMphg_ESelectin was analyzed at the endpoint, BSK_IMphg_ESelectin, in the positive analysis fitting direction relative to DMSO as the negative control and baseline of activity. Using a type of binding reporter, gain or loss-of-signal activity can be used to understand protein changes. […]
The levels of cell surface (or secreted, indicated by the prefix "s") biomarker endpoints were measured by ELISA. Overt cytotoxicity to cells in confluent adherent cultures (all systems other than the BT system) was assessed by measuring total protein levels using sulforhodamine B (SRB) staining in parallel cultures at the time of biomarker measurements, indicated as SRB endpoints. For proliferation assays for adherent cell types, individual cell types are cultured at sub-confluence and relative cell numbers quantified by SRB staining at time points optimized for each system (48 h: 3C and CASM3C systems; 72 h: BT and HDF3CGF systems; 96 h: SAg system). […] Plates were read after 6 h.

[8] = BSK_IMphg_SRB: Viability Assessment in the BioMAP Diversity Plus: IMphg Assay (AID 2284292); conditions: primary human endothelial cells with macrophages;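 note: measured one day after compound addition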
Outline: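 Human venular endothelial cells with macrophages, 24 h after chemical dosing; total protein by 0.1% SRB staining after 10% TCA fixation, read at 560 nm. Positive-direction fitting versus DMSO baseline.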

[9] = read-out: Macrophage colony-stimulating factor (MCSF), CSF1 (gene 1435); experiment: BSK_IMphg_MCSF: BioMAP Diversity Plus: IMphg Assay for Macrophage colony-stimulating factor (MCSF) Biomarker Activity (AID 2284293); conditions: primary human endothelial cells with macrophages
Outline: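 Co-culture of human venular endothelial cells and macrophages, 24 hours of chemical exposure. M-CSF quantified by ELISA, with parallel SRB total-protein staining for cytotoxicity; activity fitted relative to DMSO.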

E-selectin (Homo sapiens), sequence (P16581 whole entry, looked up): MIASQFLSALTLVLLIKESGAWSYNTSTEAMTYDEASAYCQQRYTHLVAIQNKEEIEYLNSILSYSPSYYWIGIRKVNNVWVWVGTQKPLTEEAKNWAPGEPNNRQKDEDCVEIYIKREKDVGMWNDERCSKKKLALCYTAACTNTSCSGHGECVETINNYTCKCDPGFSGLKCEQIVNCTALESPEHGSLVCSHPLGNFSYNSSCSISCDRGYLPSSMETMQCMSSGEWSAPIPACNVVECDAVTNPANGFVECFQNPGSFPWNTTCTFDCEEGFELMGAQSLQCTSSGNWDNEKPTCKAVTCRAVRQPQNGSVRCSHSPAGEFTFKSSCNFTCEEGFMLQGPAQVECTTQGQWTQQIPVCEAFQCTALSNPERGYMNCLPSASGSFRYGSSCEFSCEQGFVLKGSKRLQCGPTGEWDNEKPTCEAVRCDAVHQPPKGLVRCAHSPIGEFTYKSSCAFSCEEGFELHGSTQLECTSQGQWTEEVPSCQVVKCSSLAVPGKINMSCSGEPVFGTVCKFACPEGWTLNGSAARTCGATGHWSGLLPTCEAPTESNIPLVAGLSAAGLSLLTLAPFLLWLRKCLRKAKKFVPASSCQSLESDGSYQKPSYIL

## CCNS(=O)(=O)C(F)(F)C(F)(F)C(F)(F)C(F)(F)C(F)(F)C(F)(F)C(F)(F)C(F)(F)F
[1]
  outcome: inactive
[2]
  AC50: 49.3 µM (active) and 46.9 µM (active)
[3]
  AC50: 48 µM (active) and 49.6 µM (active)
[4]
  AC50: 42.5 µM (active) and 48.4 µM (active)
CD40, CD40 (gene 958)
  AC50: 26.6 µM (active)
  outcome: inactive
[5]
  AC50: 30 µM (active) and 46.5 µM (active)
[6]
  outcome: inactive
[7]
  AC50: 10.8 µM (active) and 30 µM (active)
[8]
  outcome: inactive
[9]
  outcome: inactive

Reference: PubChem BioAssay (EPA / NIEHS)
